# Compounds without any hit were thinned out: in the full panel of roughly 83,000, 20% have a hit.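 Cell lines were cultured in 96-well plates, exposed to a single compound concentration, and assessed for percent growth 48 hours later.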 Unmarked numbers belong to inactive results. Calls of active or inactive are those of the source. Rule for the calls: active = growth percent below 10; inactive = the rest.
# Columns and labels:
# Assay in all cases: NCI-60 one-dose screen, 48 h (100 = growth as untreated, 0 = no growth, -100 = all killed)
# Conditions in all cases: 10 µM unless noted
# HCT-15 colon = tested on: HCT-15 colon
# HT29 colon = tested on: HT29 colon
# SNB-75 CNS = tested on: SNB-75 CNS
# SNB-19 CNS = tested on: SNB-19 CNS
# U251 CNS = tested on: U251 CNS
# PC-3 prostate = tested on: PC-3 prostate
# SK-MEL-5 melanoma = tested on: SK-MEL-5 melanoma
# UACC-62 melanoma = tested on: UACC-62 melanoma
# LOX IMVI melanoma = tested on: LOX IMVI melanoma
# SK-MEL-28 melanoma = tested on: SK-MEL-28 melanoma
# SK-MEL-2 melanoma = tested on: SK-MEL-2 melanoma
# EKVX NSCLC = tested on: EKVX NSCLC
# SN12C renal = tested on: SN12C renal
# UO-31 renal = tested on: UO-31 renal
# TK-10 renal = tested on: TK-10 renal
# ACHN renal = tested on: ACHN renal
# CAKI-1 renal = tested on: CAKI-1 renal
# A498 renal = tested on: A498 renal
# CCRF-CEM leukemia = tested on: CCRF-CEM leukemia
# MOLT-4 leukemia = tested on: MOLT-4 leukemia
SMILES,growth (HCT-15 colon),growth (HT29 colon),growth (SNB-75 CNS),growth (SNB-19 CNS),growth (U251 CNS),growth (PC-3 prostate),growth (SK-MEL-5 melanoma),growth (UACC-62 melanoma),growth (LOX IMVI melanoma),growth (SK-MEL-28 melanoma),growth (SK-MEL-2 melanoma),growth (EKVX NSCLC),growth (SN12C renal),growth (UO-31 renal),growth (TK-10 renal),growth (ACHN renal),growth (CAKI-1 renal),growth (A498 renal),growth (CCRF-CEM leukemia),growth (MOLT-4 leukemia)
COc1cc(C(=O)/C=C/c2c(-c3cccs3)nc3sc(C)cn23)cc(OC)c1OC,10.4%,3.69% (active),-15.6% (active),15.5%,5.96% (active),8.02% (active),-56.5% (active),-38.7% (active),9.35% (active),21.7%,13.1%,13.4%,29%,-7.93% (active),8.26% (active),12.7%,-12.7% (active),-15.7% (active),19.5%,-2.47% (active)
Cn1cc(-c2nc(-c3c[nH]c4ccncc34)cs2)c2cc(F)ccc21,-81.8% (active),-80.4% (active),-95% (active),-80.3% (active),-89.1% (active),-73.1% (active),-97.9% (active),-85.7% (active),-94.5% (active),-95.1% (active),-58.7% (active),-75.4% (active),-87.9% (active),-93.2% (active),-49.3% (active),-99.6% (active),-90.9% (active),-63.5% (active),-41.6% (active),-58.3% (active)
CCn1c2ccccc2c2cc(C(O)c3cccc4ncccc34)ccc21 (stereo not given),11.6%,8.32% (active),31.1%,36.4%,19.2%,13.4%,-4.22% (active),16%,-8.41% (active),61.5%,51.5%,59.3%,27.6%,11.9%,54.7%,27.9%,43%,8.73% (active),–,13.5%
Cc1ccc2c(c1)CC(O)CC1C(=O)N(CCO)CC(=O)N21 (stereo not given),106%,96.1%,83%,102%,95.4%,96.8%,104%,97.3%,96.2%,102%,86.2%,104%,100%,95.8%,88.6%,104%,92.6%,99.4%,–,92.2%
COc1cc2cc(Oc3ccc(NC(=O)Nc4ccc(F)c(C(F)(F)F)c4)cc3)c(C)nc2cc1OCCN1CCCCC1,-71.5% (active),-74% (active),92.7%,62.9%,-85.3% (active),-76% (active),-89.3% (active),50.6%,-70.4% (active),-62.5% (active),102%,57.6%,91.7%,75.3%,118%,84.1%,-85% (active),84.7%,2.51% (active),-14.5% (active)
COc1ccc(C2=C/C(=C\c3ccccc3O)C(=O)N2Cc2ccccc2)cc1,67.6%,102%,92.3%,82.3%,83.9%,52.2%,66.2%,63.9%,81%,79.9%,51.4%,82.1%,95.8%,68.4%,85.3%,93.4%,93.2%,98.3%,–,66.8%
Clc1ccc2c(NCCCn3cnc4c(N5CCCC5)nc(Cl)nc43)ccnc2c1,95.5%,100%,86.3%,103%,99.8%,91.9%,99.7%,101%,90.2%,107%,89.6%,96.4%,94.3%,77.4%,102%,91.8%,90.8%,94.4%,104%,92.3%
COc1cc(CNC(=O)CCCC/C=C/C(C)C)ccc1OCc1cn(-c2ccc(C(F)(F)F)cc2)nn1,59.7%,79%,49.7%,76.1%,46.7%,62.2%,97.1%,84.3%,60.3%,107%,95.1%,88.3%,20.5%,70.5%,92.8%,90.2%,80.4%,85.8%,–,80.3%
CC(=O)O[C@H]1C[C@@]2(C)[C@@H](C[C@@H](O)[C@H]3[C@@]4(C)CC[C@H](N5CCCC5)[C@@H](C)[C@@H]4CC[C@@]32C)/C1=C(\CCC=C(C)C)C(=O)O,94.5%,103%,97.7%,99.6%,99.5%,92.8%,96.2%,94.9%,97%,92.9%,100%,94%,98.4%,81.2%,95.1%,102%,91.6%,104%,–,-57.9% (active)
COc1ccc2c(c1)c(-c1nc(-c3cn(C)c4ccncc34)cs1)cn2C,-22.1% (active),-58.1% (active),120%,20.9%,-74.9% (active),-17.1% (active),-22.8% (active),107%,-92.3% (active),86.8%,112%,-36.7% (active),94.2%,71.2%,79.7%,95%,75.6%,90.9%,–,-31.1% (active)
COc1ccc(S(=O)(=O)N(C)c2oc(-c3ccc(Cl)cc3)nc2C#N)cc1,44.3%,65.9%,65.1%,81%,81.1%,87.4%,86.1%,59.1%,71.9%,84.4%,85%,86.8%,88.4%,72.2%,94.3%,101%,75.6%,63.8%,–,59.4%
C/C=C(/C)C(=O)O[C@@H]1CC(C)(C)CC2C34OC(=O)[C@@]21CC[C@@]3(C)[C@]1(C)CCC2C(C)(C)C(=O)CC[C@]2(C)C1C[C@@H]4O (stereo not given in full),38.4%,65.1%,64.1%,78.6%,46.9%,25.4%,27.8%,55.3%,33.5%,75.8%,80.3%,50.1%,83.7%,67.8%,73.2%,85.9%,59.6%,69.3%,–,24.2%
N#CC1=C(N)Oc2c(ccc3cccnc23)C1c1ccccc1 (stereo not given),28%,12.6%,-6.14% (active),52.7%,23.1%,22.8%,6.58% (active),47.2%,33.7%,49.4%,43.2%,51.8%,49.5%,43.6%,73%,45.8%,39.9%,9.1% (active),15.7%,39.2%
C#CCOc1ccc(C2=NN(C)C3N=C(Cl)c4ncn(C)c4N23)cc1OCC#C (stereo not given),92.1%,103%,97.6%,103%,98.7%,91.1%,86.1%,84.3%,89.2%,96.5%,105%,102%,97.6%,74.6%,99%,89.6%,103%,85.4%,87.4%,82.9%
O=C(Nc1ncc(Cc2ccc(Cl)cc2)s1)c1ccc2c(c1)OCCO2,8.98% (active),7.68% (active),23%,43.4%,17.6%,30.3%,-21.3% (active),45.8%,31.3%,76.2%,41%,35.7%,30.8%,50.2%,49.5%,29.8%,28.7%,-2.66% (active),–,6.99% (active)
CC1=C2[C@@H](CC1)[C@]1(C)O[C@@](C(C)C)(C[C@H]1OC(=O)CO)[C@H]2OC(=O)CCCc1ccccc1,65.7%,72.1%,90.8%,92.5%,74.5%,26.9%,66.8%,40.2%,52.3%,90.2%,66.8%,94.1%,54.9%,39.6%,88.4%,56.7%,59.8%,59.3%,–,23.5%
